What was measured:
[1] = biological target: T1, Ephrin type-A receptor 3 (Homo sapiens) (UniProt P29320); details: at 10 µM
T1 sequence (whole entry): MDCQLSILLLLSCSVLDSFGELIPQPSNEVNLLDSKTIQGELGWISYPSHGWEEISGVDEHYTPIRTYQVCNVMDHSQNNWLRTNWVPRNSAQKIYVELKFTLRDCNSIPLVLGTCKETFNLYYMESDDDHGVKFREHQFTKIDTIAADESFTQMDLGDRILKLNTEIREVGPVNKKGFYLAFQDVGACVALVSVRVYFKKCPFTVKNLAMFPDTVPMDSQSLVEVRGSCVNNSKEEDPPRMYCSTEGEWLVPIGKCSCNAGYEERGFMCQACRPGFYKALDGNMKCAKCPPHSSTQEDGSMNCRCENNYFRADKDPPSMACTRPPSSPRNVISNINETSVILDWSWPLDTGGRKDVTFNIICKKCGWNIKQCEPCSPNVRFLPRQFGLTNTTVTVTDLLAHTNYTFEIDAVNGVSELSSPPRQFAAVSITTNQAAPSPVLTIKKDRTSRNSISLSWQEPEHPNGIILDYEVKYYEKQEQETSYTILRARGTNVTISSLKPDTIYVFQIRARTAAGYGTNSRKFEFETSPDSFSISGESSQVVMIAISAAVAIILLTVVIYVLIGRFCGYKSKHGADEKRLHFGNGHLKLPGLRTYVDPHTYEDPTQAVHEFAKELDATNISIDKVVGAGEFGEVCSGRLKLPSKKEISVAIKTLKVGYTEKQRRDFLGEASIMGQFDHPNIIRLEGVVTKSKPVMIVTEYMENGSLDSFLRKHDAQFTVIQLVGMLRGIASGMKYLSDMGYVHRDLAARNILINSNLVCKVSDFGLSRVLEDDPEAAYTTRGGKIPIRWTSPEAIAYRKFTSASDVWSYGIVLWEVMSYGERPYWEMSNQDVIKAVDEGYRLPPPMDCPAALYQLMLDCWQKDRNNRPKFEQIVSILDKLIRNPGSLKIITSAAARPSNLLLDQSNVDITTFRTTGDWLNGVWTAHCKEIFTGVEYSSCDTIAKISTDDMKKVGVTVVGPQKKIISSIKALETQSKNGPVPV

[2] = biological target: Ephrin type-A receptor 7 (Homo sapiens) (UniProt Q15375); details: at 1 µM
Chain of Ephrin type-A receptor 7 (Homo sapiens) (Q15375 28-998 limits assumed): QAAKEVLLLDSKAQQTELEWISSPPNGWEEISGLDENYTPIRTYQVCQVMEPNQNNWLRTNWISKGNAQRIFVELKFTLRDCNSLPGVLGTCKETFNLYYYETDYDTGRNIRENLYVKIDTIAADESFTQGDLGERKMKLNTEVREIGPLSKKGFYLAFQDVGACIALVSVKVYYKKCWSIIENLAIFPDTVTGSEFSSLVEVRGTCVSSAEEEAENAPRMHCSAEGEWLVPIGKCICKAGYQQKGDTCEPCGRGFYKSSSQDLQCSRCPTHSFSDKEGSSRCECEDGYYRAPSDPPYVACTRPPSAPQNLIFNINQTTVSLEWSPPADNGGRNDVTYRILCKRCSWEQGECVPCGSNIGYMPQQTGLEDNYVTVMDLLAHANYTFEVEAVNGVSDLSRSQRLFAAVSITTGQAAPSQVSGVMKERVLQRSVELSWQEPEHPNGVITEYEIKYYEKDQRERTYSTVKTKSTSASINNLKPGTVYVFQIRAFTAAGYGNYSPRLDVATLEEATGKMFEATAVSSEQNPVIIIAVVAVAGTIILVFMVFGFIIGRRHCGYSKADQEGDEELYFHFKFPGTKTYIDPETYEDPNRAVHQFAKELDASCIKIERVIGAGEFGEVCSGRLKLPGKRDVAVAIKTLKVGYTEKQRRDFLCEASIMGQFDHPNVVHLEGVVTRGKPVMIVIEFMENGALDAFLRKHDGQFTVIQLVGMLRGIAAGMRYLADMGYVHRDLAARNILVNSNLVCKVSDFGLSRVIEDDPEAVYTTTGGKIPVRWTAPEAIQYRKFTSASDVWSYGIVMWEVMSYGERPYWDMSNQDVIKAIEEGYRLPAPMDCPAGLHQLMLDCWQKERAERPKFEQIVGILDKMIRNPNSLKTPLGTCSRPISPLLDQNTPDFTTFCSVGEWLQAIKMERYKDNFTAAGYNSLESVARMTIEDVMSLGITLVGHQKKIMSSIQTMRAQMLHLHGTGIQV

[3] = biological target: Ephrin type-A receptor 7 (Homo sapiens) (UniProt Q15375); details: at 10 µM
[4] = biological target: T2, Ephrin type-B receptor 1 (Homo sapiens) (UniProt P54762); details: at 1 µM
T2 sequence (whole entry): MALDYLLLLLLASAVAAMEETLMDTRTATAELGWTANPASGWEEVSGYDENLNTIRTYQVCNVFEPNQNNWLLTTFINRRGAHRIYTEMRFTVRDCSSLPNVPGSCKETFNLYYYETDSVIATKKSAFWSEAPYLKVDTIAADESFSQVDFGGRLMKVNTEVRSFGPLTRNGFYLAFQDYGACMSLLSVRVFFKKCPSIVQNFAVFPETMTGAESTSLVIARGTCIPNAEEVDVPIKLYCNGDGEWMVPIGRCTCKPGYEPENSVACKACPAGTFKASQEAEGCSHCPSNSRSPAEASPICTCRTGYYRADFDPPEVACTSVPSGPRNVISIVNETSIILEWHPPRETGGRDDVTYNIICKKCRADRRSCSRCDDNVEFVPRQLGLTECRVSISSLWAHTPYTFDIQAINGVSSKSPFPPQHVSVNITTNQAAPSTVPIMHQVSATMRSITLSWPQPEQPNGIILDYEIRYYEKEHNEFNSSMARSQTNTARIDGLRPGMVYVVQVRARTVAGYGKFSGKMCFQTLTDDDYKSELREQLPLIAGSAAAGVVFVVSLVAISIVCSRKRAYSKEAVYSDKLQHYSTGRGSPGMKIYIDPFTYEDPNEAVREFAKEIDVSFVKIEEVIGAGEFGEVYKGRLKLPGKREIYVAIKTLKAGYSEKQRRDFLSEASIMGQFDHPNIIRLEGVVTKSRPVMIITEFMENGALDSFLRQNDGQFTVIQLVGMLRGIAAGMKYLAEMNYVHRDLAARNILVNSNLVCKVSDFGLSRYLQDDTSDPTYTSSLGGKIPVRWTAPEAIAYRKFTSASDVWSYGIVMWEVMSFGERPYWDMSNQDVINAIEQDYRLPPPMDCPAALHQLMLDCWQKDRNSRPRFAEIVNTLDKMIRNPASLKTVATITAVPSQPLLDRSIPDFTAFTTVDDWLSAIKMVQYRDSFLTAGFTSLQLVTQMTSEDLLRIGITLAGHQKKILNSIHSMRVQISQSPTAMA

[5] = biological target: T2, Ephrin type-B receptor 1 (Homo sapiens); details: at 10 µM
[6] = biological target: T3, Ephrin type-B receptor 3 (Homo sapiens) (UniProt P54753); details: at 1 µM
T3 sequence (whole entry): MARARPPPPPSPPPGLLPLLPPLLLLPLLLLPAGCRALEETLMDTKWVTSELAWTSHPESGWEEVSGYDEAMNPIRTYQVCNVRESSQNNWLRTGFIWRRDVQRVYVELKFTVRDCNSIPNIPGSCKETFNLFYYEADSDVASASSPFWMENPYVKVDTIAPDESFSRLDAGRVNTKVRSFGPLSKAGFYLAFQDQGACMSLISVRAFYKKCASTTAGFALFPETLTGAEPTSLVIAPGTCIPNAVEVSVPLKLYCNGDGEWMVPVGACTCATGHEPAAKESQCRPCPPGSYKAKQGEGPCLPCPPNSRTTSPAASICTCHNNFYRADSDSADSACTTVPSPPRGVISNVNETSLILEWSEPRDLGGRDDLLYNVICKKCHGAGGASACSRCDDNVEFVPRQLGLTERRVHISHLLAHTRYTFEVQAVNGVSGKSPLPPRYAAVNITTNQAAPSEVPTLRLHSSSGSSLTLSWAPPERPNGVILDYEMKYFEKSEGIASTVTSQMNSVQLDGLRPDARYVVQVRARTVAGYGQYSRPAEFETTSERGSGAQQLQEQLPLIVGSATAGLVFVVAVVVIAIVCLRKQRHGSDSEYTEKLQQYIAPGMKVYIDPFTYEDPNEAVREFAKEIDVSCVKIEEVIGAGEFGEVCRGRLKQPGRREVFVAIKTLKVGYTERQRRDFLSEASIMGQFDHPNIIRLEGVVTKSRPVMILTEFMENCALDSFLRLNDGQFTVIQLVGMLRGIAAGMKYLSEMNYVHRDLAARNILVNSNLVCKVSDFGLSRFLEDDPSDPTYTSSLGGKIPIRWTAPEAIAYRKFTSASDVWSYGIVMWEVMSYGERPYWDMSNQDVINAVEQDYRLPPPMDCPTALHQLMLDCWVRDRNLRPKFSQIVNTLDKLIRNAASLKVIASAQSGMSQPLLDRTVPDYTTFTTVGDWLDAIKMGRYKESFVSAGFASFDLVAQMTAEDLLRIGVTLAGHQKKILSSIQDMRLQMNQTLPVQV

[7] = biological target: T3, Ephrin type-B receptor 3 (Homo sapiens); details: at 10 µM
[8] = biological target: T4, Ephrin type-B receptor 4 (Homo sapiens) (UniProt P54760); details: at 1 µM
T4 sequence (whole entry): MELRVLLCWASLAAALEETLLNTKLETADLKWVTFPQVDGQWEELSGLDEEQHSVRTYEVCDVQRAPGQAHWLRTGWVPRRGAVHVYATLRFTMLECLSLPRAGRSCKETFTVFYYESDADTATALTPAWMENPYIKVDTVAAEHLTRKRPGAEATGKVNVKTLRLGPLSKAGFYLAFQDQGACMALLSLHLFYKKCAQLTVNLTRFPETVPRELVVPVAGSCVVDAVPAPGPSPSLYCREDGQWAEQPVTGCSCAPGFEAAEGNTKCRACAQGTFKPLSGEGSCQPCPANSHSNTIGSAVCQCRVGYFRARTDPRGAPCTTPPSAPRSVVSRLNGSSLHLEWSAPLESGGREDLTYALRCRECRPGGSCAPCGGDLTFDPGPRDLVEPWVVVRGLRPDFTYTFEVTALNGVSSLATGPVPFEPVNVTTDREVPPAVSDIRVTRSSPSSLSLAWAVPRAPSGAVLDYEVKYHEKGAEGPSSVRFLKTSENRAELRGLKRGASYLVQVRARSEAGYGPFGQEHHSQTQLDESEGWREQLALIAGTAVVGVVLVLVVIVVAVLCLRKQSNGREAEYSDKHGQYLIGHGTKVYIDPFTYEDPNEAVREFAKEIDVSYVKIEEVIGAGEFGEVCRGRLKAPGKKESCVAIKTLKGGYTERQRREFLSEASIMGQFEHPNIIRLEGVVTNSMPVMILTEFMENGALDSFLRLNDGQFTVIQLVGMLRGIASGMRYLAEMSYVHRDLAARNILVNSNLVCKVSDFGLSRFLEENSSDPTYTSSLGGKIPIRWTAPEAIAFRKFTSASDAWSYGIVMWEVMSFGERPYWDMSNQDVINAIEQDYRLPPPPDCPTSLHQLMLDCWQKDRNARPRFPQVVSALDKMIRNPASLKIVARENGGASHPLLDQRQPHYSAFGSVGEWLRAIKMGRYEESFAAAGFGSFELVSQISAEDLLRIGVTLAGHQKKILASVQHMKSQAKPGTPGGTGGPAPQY

[9] = biological target: T4, Ephrin type-B receptor 4 (Homo sapiens); details: at 10 µM
[10] = biological target: Receptor tyrosine-protein kinase erbB-4 (Homo sapiens) (UniProt Q15303); details: at 10 µM
Chain of Receptor tyrosine-protein kinase erbB-4 (Homo sapiens) (Q15303 whole entry): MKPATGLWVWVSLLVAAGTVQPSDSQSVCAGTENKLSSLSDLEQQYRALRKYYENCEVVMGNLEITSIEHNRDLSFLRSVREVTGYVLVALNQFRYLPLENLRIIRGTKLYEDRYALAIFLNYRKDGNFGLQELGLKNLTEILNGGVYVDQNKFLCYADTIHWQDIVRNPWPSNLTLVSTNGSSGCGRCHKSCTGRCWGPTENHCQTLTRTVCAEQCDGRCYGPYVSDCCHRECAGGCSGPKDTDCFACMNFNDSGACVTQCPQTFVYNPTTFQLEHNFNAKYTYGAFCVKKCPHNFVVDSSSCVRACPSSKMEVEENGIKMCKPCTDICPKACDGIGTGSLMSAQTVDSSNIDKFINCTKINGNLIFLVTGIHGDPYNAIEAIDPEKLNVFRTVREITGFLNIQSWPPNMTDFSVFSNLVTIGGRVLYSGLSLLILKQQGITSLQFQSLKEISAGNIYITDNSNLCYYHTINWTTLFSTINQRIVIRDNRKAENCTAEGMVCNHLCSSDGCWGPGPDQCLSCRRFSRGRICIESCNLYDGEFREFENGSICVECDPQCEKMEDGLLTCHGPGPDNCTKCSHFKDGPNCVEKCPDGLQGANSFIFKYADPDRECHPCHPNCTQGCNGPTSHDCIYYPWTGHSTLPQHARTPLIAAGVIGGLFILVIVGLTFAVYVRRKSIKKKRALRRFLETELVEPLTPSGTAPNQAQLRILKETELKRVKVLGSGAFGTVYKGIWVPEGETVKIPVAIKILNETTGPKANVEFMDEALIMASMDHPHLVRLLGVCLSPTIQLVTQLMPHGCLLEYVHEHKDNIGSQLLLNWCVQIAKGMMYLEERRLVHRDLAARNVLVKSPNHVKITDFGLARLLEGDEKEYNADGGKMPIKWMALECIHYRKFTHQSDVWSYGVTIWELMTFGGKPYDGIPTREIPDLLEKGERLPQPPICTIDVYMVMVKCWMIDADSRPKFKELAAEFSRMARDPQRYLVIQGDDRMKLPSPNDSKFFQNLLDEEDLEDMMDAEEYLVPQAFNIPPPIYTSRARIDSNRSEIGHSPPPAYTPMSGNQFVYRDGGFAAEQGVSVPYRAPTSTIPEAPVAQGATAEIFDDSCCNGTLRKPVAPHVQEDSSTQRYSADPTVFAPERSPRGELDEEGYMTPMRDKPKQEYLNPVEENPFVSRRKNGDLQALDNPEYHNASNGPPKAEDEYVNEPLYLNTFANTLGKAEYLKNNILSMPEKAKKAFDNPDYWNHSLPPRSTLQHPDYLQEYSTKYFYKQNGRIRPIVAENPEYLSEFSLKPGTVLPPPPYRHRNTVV

[11] = biological target: Focal adhesion kinase 1 (Homo sapiens) (UniProt Q05397); details: at 1 µM
Chain of Focal adhesion kinase 1 (Homo sapiens) (Q05397 2-1052 limits assumed): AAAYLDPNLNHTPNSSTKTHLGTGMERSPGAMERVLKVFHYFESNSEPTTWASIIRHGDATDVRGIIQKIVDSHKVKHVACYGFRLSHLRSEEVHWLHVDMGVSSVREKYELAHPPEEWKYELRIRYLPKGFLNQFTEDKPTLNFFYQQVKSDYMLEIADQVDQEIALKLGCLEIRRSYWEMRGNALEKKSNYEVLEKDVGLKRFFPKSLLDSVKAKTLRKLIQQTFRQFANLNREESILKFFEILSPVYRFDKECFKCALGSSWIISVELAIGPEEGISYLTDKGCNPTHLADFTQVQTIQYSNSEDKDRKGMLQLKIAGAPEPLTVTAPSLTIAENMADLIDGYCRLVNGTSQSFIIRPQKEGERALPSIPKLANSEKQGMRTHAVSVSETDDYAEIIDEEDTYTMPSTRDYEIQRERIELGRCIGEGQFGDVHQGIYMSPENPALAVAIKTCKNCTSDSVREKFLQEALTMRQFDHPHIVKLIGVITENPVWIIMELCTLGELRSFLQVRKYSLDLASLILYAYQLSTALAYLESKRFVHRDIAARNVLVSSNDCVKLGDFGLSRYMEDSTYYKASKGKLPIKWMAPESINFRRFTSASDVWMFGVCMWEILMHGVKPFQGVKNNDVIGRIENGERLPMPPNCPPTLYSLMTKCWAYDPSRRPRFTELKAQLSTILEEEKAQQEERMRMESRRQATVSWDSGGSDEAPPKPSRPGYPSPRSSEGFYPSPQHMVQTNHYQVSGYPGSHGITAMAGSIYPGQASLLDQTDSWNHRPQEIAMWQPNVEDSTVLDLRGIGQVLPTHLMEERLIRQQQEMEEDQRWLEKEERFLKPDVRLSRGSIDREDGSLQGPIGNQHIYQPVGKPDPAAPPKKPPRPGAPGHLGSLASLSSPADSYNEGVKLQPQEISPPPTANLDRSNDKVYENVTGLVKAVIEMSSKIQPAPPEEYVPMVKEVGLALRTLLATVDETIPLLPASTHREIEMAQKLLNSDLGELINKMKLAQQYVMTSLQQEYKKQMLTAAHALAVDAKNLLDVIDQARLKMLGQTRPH

## c1ccc(-c2cnc(Nc3ccc(OCCN4CCCC4)cc3)s2)cc1
[1]
  residual activity: 69%
[2]
  residual activity: 104%
[3]
  residual activity: 76%
[4]
  residual activity: 104%
[5]
  residual activity: 65%
[6]
  residual activity: 112% (inactive)
[7]
  residual activity: 120%
[8]
  residual activity: 109%
[9]
  residual activity: 64%
[10]
  residual activity: 61%
[11]
  residual activity: 132%
